Results: PubChem BioAssay AID1159580 (chemical genetic matrix, 2015)
About 2,000 (36%) of roughly 5,500 compounds were called active. Not shown: some 18% with an inconclusive outcome. Cut-off read from the data, not from the text of the source: active = normalized growth mostly below about 0.91 (no sharp cut-off); inconclusive = no clear call, values can overlap the other calls; inactive = mostly above about 0.92. The list shows a part of the results.

Assay: chemical genetic growth profiling, strain panel (AID 1159580);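 note: tested at 20 µM; growth read once vehicle control cultures reached saturation at 30 °C; 1 = growth at the plate median or of vehicle wells; lower values mean less growth of the strain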
Conditions: growth OD

Measured: normalized growth

O=C1OC(c2ccc(O)cc2)(c2ccc(O)cc2)c2ccccc21
active: S. cerevisiae deletion strains, locus YLR418C, strain cdc73, hits give low values 0.835
inactive: S. cerevisiae deletion strains, locus YJR043C, strain POL32, hits give low values 0.991 | S. cerevisiae deletion strains, locus YJR066W, strain TOR1, hits give low values 0.937 | S. cerevisiae deletion strains, locus YKL009W, strain mrt4, hits give low values 0.979 | S. cerevisiae deletion strains, locus YKL068W, hits give low values 0.991 | S. cerevisiae deletion strains, locus YKL085W, strain MDH1 (second series), hits give low values 0.975 | S. cerevisiae deletion strains, locus YKL085W, strain MDH1, hits give low values 0.975 | S. cerevisiae deletion strains, locus YKL160W, strain elf1, hits give low values 0.97 | S. cerevisiae deletion strains, locus YKL190W, strain CNB1, hits give low values 0.994 | S. cerevisiae deletion strains, locus YKR001C, strain vps1, hits give low values 0.993 | S. cerevisiae deletion strains, locus YKR091W, strain srl3, hits give low values 0.989 | S. cerevisiae deletion strains, locus YLL001W, strain dnm1, hits give low values 0.964 | S. cerevisiae deletion strains, locus YLL026W, hits give low values 0.973 | S. cerevisiae deletion strains, locus YLL041C, strain sdh2, hits give low values 0.979 | S. cerevisiae deletion strains, locus YLR027C, strain aat2, hits give low values 0.983 | S. cerevisiae deletion strains, locus YLR039C, strain RIC1, hits give low values 0.96 | S. cerevisiae deletion strains, locus YLR058C, strain SHM2, hits give low values 0.995 | S. cerevisiae deletion strains, locus YLR102C, strain apc9, hits give low values 0.978 | S. cerevisiae deletion strains, locus YLR113W, strain HOG1, hits give low values 0.974 | S. cerevisiae deletion strains, locus YLR221C, strain rsa3, hits give low values 1.01 | S. cerevisiae deletion strains, locus YLR258W, strain gsy2, hits give low values 0.973 | S. cerevisiae deletion strains, locus YLR262C, strain YPT6 (second series), hits give low values 0.995 | S. cerevisiae deletion strains, locus YLR262C, strain YPT6, hits give low values 0.946 | S. cerevisiae deletion strains, locus YLR268W, strain sec22, hits give low values 0.916 | S. cerevisiae deletion strains, locus YLR320W, strain mms22, hits give low values 1 | S. cerevisiae deletion strains, locus YLR330W, strain CHS5, hits give low values 0.982 | S. cerevisiae deletion strains, locus YLR342W, strain FKS1 (second series), hits give low values 0.998 | S. cerevisiae deletion strains, locus YLR342W, strain FKS1, hits give low values 0.994 | S. cerevisiae deletion strains, locus YLR357W, strain rsc2, hits give low values 0.949 | S. cerevisiae deletion strains, locus YLR370C, strain arc18, hits give low values 0.989 | S. cerevisiae deletion strains, locus YLR371W, strain rom2, hits give low values 0.948 | S. cerevisiae deletion strains, locus YLR384C, strain iki3, hits give low values 0.981 | S. cerevisiae deletion strains, locus YML016C, strain PPZ1, hits give low values 1 | S. cerevisiae deletion strains, locus YML032C, strain rad52, hits give low values 0.956 | S. cerevisiae deletion strains, locus YML120C, strain ndi1, hits give low values 0.977 | S. cerevisiae deletion strains, locus YML124C, strain tub3, hits give low values 0.978 | S. cerevisiae deletion strains, locus YMR058W, strain fet3, hits give low values 0.966 | S. cerevisiae deletion strains, locus YMR078C, strain ctf18, hits give low values 0.968 | S. cerevisiae deletion strains, locus YMR125W, strain sto1, hits give low values 0.962 | S. cerevisiae deletion strains, locus YMR129W, hits give low values 0.987 | S. cerevisiae deletion strains, locus YMR205C, strain PFK2, hits give low values 0.971 | S. cerevisiae deletion strains, locus YMR223W, strain ubp8, hits give low values 0.997 | S. cerevisiae deletion strains, locus YMR231W, strain pep5, hits give low values 0.992 | S. cerevisiae deletion strains, locus YMR307W, strain GAS1, hits give low values 0.909 | S. cerevisiae deletion strains, locus YNL067W, strain RPL9B, hits give low values 0.987 | S. cerevisiae deletion strains, locus YNL071W, strain lat1, hits give low values 0.95 | S. cerevisiae deletion strains, locus YNL153C, strain GIM3, hits give low values 1 | S. cerevisiae deletion strains, locus YNL183C, strain NPR1, hits give low values 0.956 | S. cerevisiae deletion strains, locus YNL209W, strain ssb2, hits give low values 0.99 | S. cerevisiae deletion strains, locus YNL233W, strain BNI4, hits give low values 0.981 | S. cerevisiae deletion strains, locus YNL250W, strain rad50, hits give low values 0.99 | S. cerevisiae deletion strains, locus YNL271C, strain bni1, hits give low values 0.988 | S. cerevisiae deletion strains, locus YNL298W, strain CLA4, hits give low values 0.99 | S. cerevisiae deletion strains, locus YNL307C, strain MCK1, hits give low values 0.937 | S. cerevisiae deletion strains, locus YNL322C, strain KRE1 (second series), hits give low values 0.991 | S. cerevisiae deletion strains, locus YNL322C, strain KRE1, hits give low values 0.994 | S. cerevisiae deletion strains, locus YNR049C, strain mso1, hits give low values 0.99 | S. cerevisiae deletion strains, locus YNR052C, strain pop2, hits give low values 0.969 | S. cerevisiae deletion strains, locus YOL006C, strain TOP1, hits give low values 0.952 | S. cerevisiae deletion strains, locus YOL012C, strain htz1 0.612 | S. cerevisiae deletion strains, locus YOL147C, strain pex11, hits give low values 0.981 | S. cerevisiae deletion strains, locus YOR001W, strain rrp6, hits give low values 0.973 | S. cerevisiae deletion strains, locus YOR061W, strain CKA2, hits give low values 1 | S. cerevisiae deletion strains, locus YOR069W, strain VPS5, hits give low values 0.988 | S. cerevisiae deletion strains, locus YOR070C, strain gyp1, hits give low values 0.991 | S. cerevisiae deletion strains, locus YOR080W, strain dia2, hits give low values 0.981 | S. cerevisiae deletion strains, locus YOR083W, strain WHI5, hits give low values 0.983 | S. cerevisiae deletion strains, locus YOR106W, strain vam3, hits give low values 0.944 | S. cerevisiae deletion strains, locus YOR136W, strain idh2, hits give low values 0.983 | S. cerevisiae deletion strains, locus YOR144C, strain elg1, hits give low values 0.987 | S. cerevisiae deletion strains, locus YOR184W, strain ser1, hits give low values 0.939 | S. cerevisiae deletion strains, locus YOR231W, strain MKK1, hits give low values 0.974 | S. cerevisiae deletion strains, locus YOR265W, strain rbl2, hits give low values 0.995 | S. cerevisiae deletion strains, locus YOR270C, strain vph1, hits give low values 0.89 | S. cerevisiae deletion strains, locus YOR290C, strain snf2, hits give low values 0.965 | S. cerevisiae deletion strains, locus YOR316C, strain cot1, hits give low values 0.968 | S. cerevisiae deletion strains, locus YPL051W, strain arl3, hits give low values 1 | S. cerevisiae deletion strains, locus YPL078C, strain atp4, hits give low values 0.952 | S. cerevisiae deletion strains, locus YPL106C, strain sse1, hits give low values 1.01 | S. cerevisiae deletion strains, locus YPL240C, strain hsp82, hits give low values 0.982 | S. cerevisiae deletion strains, locus YPL241C, strain CIN2, hits give low values 0.989 | S. cerevisiae deletion strains, locus YPL256C, strain CLN2, hits give low values 0.965 | S. cerevisiae deletion strains, locus YPR119W, strain clb2, hits give low values 0.98 | S. cerevisiae deletion strains, locus YPR141C, strain kar3, hits give low values 0.998 | S. cerevisiae deletion strains, locus YPR163C, strain tif3, hits give low values 0.965 | S. cerevisiae deletion strains, locus YPR167C, strain met16, hits give low values 0.972 | S. cerevisiae deletion strains, strain wtn01, hits give low values 0.954 | S. cerevisiae strains, strain wild type, hits give low values 0.998
